Bioassay records: PubChem BioAssay, Broad Institute
This excerpt belongs to a sample that is enriched for hits.
NOMO-1 viab – STK33 inhibitor candidate reducing NOMO-1 cell viability; NOMO-1 AML viability, CellTiter-Glo luminescence, 72 h; inhibition, % (no concentration beside the values); 37,000 compounds, 7.5% hits; AID 2330; in the data active means inhibition above about 80%
PD-1 reversal – activators reversing PD-1 mediated T-cell inhibition | primary human CD4 T cells, PD-L1 beads, CellTiter-Glo 96 h | activation, % (test concentration not listed) | 29,000 tested, under 10 active | AID 2316; call rule not given here;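 further: 0% = median vehicle wells and 100% = positive control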
STK33 kin inh – blocks human STK33 kinase activity. Q9BYT3. ADP-Glo luminescence, MBP substrate. inhibition, % at 12.5 µM. 27,000 compounds, 0.44% hits. AID 2322; in the data active means inhibition above about 20%
Target sequence (Q9BYT3 whole entry, looked up): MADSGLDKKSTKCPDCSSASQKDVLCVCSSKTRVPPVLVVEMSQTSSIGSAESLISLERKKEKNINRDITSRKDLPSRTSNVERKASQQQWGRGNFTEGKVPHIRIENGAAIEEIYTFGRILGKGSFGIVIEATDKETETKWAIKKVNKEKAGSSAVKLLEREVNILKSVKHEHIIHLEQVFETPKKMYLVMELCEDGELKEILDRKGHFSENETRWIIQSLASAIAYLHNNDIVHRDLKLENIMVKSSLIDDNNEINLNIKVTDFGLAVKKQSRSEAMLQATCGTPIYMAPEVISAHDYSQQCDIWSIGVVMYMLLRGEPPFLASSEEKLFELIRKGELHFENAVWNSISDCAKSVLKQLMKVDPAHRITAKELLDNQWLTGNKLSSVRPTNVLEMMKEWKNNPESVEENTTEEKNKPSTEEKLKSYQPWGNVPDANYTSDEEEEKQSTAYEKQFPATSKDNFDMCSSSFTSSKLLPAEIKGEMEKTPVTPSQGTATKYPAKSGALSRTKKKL
An asterisk follows results filed as active; ? = inconclusive; . = no result given.

SMILES	NOMO-1 viab	PD-1 reversal	STK33 kin inh
C[C@@H]1CN([C@@H](C)CO)C(=O)c2cc(NS(=O)(=O)c3ccccc3)ccc2O[C@H]1CN(C)Cc1ccc(Oc2ccccc2)cc1	?	-1.6	1.9
C[C@@H]1CC(=O)C2=C(C1)C[C@@H](O)[C@@]1(O)C2C(=O)c2cccc(O)c2[C@@H]1O (stereo not given in full)	3.9	1.2	-9.1
C[C@H]1CN([C@@H](C)CO)C(=O)Cc2cc(NS(=O)(=O)c3ccccc3)ccc2O[C@@H]1CN(C)Cc1ccc(Cl)c(Cl)c1	122.4*	.	.
c1ccc(-c2ccc3c4ccccc4cc-3o2)cc1	106.2*	-0.4	.
C[C@H](CO)N1C[C@H](C)[C@H](CN(C)Cc2ccncc2)Oc2ccc(NC(=O)Cc3ccccc3)cc2C1=O	98.1*	.	.
C[C@H]1CN([C@@H](C)CO)C(=O)c2cccc(NC(=O)C3CC3)c2O[C@H]1CN(C)Cc1ccc(Cl)c(Cl)c1	-1.7	-1.4	.
C[C@@H]1CN([C@H](C)CO)C(=O)Cc2cc(NS(=O)(=O)c3ccc(Cl)cc3)ccc2O[C@@H]1CN(C)Cc1ccc(Oc2ccccc2)cc1	82.3*	0.5	1.5
C[C@@H]1CN([C@H](C)CO)C(=O)Cc2cc(NC(=O)Nc3ccc(C(F)(F)F)cc3)ccc2O[C@H]1CN(C)Cc1ccc(C(F)(F)F)cc1	94.1*	-2.0	-7.2
COc1ccc(NC(=O)Nc2ccc3c(c2)C(=O)N([C@@H](C)CO)C[C@@H](C)[C@H](CN(C)Cc2ccc(-c4ccccc4)cc2)O3)cc1	97.1*	-1.9	0.4
Cc1cc(C)c(S(=O)(=O)N(CC(=O)Nc2ccc(C(N)=O)cc2)C2CCCCC2)c(C)c1	21.2	0.3	-0.9
Cc1cc(OCC(=O)Nc2ccccc2C(=O)NC2CCCCC2)cc(C)c1Cl	13.8	3.4	1.8
C[C@H](CO)N1C[C@H](C)[C@H](CN(C)Cc2ccccc2)Oc2c(NC(=O)c3ccc(-c4nccs4)cc3)cccc2C1=O	16.3	0.6	.
C[C@@H]1CN([C@H](C)CO)C(=O)c2cccc(NC(=O)Nc3ccc(C(F)(F)F)cc3)c2O[C@H]1CN(C)Cc1ccncc1	42.3	.	.
C[C@@H]1CN([C@H](C)CO)C(=O)c2cccc(NC(=O)c3ccc(-c4nccs4)cc3)c2O[C@H]1CN(C)Cc1ccc(Oc2ccccc2)cc1	61.0	1.4	.
C[C@H](CO)N1C[C@H](C)[C@@H](CN(C)Cc2ccc(C(=O)O)cc2)Oc2c(NC(=O)c3nc4ccccc4s3)cccc2C1=O	18.3	-1.3	.
CN(C)Cc1ccc(C(=O)Oc2ccc(C(C)(C)C)cc2)cc1	114.6*	-2.0	.
C[C@@H]1CN([C@H](C)CO)C(=O)c2cc(NS(=O)(=O)c3ccccc3)ccc2O[C@@H]1CN(C)Cc1ccc(C(=O)Nc2ccccc2N)cc1	108.5*	-1.2	.
C[C@H](CO)N1C[C@H](C)[C@@H](CN(C)Cc2ccc(C(F)(F)F)cc2)Oc2c(NC(=O)C3CCCCC3)cccc2C1=O	99.4*	-1.8	.
COc1ccc(CN(C)C[C@H]2Oc3ccc(NC(=O)CCCCCC(=O)Nc4ccccc4N)cc3CC(=O)N([C@@H](C)CO)C[C@@H]2C)cc1	41.9	0.9	.
C[C@H](CO)N1C[C@H](C)[C@@H](CN(C)Cc2ccc(Oc3ccccc3)cc2)Oc2ccc(NC(=O)Nc3ccc(F)cc3)cc2C1=O	29.2	0.1	.
C[C@H](CO)N1C[C@H](C)[C@@H](CN(C)Cc2ccc(C(=O)O)cc2)Oc2c(NC(=O)Nc3ccc(F)cc3)cccc2C1=O	2.6	.	1.9
C[C@H]1CN([C@@H](C)CO)C(=O)c2cc(NC(=O)Nc3ccccc3)ccc2O[C@@H]1CN(C)Cc1ccccc1	8.7	0.7	-3.9
Cc1ccc(S(=O)(=O)Nc2ccc3c(c2)CC(=O)N([C@H](C)CO)C[C@@H](C)[C@@H](CN(C)Cc2ccc4c(c2)OCO4)O3)cc1	27.1	1.8	.
COc1ccc(S(=O)(=O)Nc2ccc3c(c2)CC(=O)N([C@@H](C)CO)C[C@@H](C)[C@@H](CN(C)Cc2ccc(-c4ccccc4)cc2)O3)cc1	62.3	0.6	3.0
COC(=O)c1ccc(C)c(NC(=O)COc2ccccc2C)c1	18.1	.	-1.5
SMILES	NOMO-1 viab	PD-1 reversal	STK33 kin inh
O=C(CSc1nc(O)cc(=O)[nH]1)Nc1ccccc1	8.4	.	-2.0
CSc1cccc(NC(=O)CSc2nnc(-c3cccc(C)c3)o2)c1	-3.4	.	2.9
FC(F)(F)c1nnc(Nc2cccnc2)s1	-21.9	1.3	.
CS(=O)(=O)N(CC(=O)Nc1ccc(C(F)(F)F)cc1)c1ccc(Oc2ccccc2)cc1	109.0*	-3.1	-1.8
C[C@@H]1CN([C@@H](C)CO)C(=O)c2cccc(NC(=O)c3nc4ccccc4s3)c2O[C@@H]1CN(C)Cc1ccc(C(=O)Nc2ccccc2N)cc1	127.5*	-5.6	.
CC(=O)Oc1cc(OC(C)=O)c2c(c1)O[C@H](c1ccc(OC(C)=O)c(OC(C)=O)c1)[C@H](OC(C)=O)C2	63.0	.	1.3
C[C@@H]1CN([C@@H](C)CO)C(=O)c2cccc(NC(=O)C3CCCCC3)c2O[C@@H]1CN(C)Cc1ccc(C(F)(F)F)cc1	?	-3.3	.
C[C@@H]1CCOC(=O)C=CC=CC(=O)O[C@@H]2C[C@H]3O[C@@H]4C=C(C(=O)O)CC[C@]4(COC(=O)[C@H]1O)[C@]2(C)[C@]31CO1	120.6*	-5.9	2.1
Cc1c(Cl)cccc1NC(=O)CN(c1ccc2c(c1)OCCO2)S(C)(=O)=O	2.6	.	3.8
CC(=O)O[C@H]1[C@H](Oc2cc(O)cc(O)c2C(=O)c2cc(O)cc(O)c2)O[C@H](CO)[C@@H](OC(=O)c2ccccc2)[C@@H]1O	-2.5	0.1	2.1
CCOC(=O)CSc1nc2ccc(I)cc2c(=O)n1-c1ccccc1OC	36.5	-0.6	-3.1
C/C=C(/C)C(=O)O[C@H]1C=C(C)C[C@H](OC(=O)c2ccc(O)cc2)C2[C@](O)(C(C)C)CC[C@@]21C (stereo not given in full)	122.5*	-5.8	-4.7
COc1cc(C(=O)N(Cc2ccco2)c2ccc(O)cc2)cc(OC)c1OC	-0.1	.	-0.8
C[C@@H]1CN([C@@H](C)CO)C(=O)Cc2cc(NC(=O)Cc3ccccc3)ccc2O[C@@H]1CN(C)Cc1ccc(C(F)(F)F)cc1	42.8	-2.2	0.6
O=C(CCSc1nc2ccccc2s1)Nc1ccccc1Cl	27.2	.	0.0
COc1ccc(NC(=O)CSC2CC(=O)N(c3ccccc3)C2=O)cc1Cl (stereo not given)	-3.8	0.9	-1.1
O=[N+]([O-])c1cccc(COc2ccc(-c3cnc4ccccc4n3)cc2)c1	-30.5	0.9	3.8
C[C@H](CO)N1C[C@H](C)[C@H](CN(C)Cc2ccc(C(=O)Nc3ccccc3N)cc2)Oc2ccc(NS(=O)(=O)c3ccc(Cl)cc3)cc2CC1=O	141.5*	-0.7	.
C[C@@H]1CN([C@H](C)CO)C(=O)c2cccc(NC(=O)Nc3ccc(F)cc3)c2O[C@H]1CN(C)Cc1ccc(-c2ccccc2)cc1	?	-5.6	.
C/C(=C/CCC(CO)C1CCC2(C)C3CCC4C(C)(C)C(OC5OC(CO)C(O)C(O)C5O)CCC45CC35CCC12C)COC1OC(COC2OC(CO)C(O)C(O)C2O)C(O)C(O)C1O (stereo not given)	-1.9	-0.1	-1.6
C[C@@H]1CN([C@H](C)CO)C(=O)c2cc(NS(=O)(=O)c3ccc(F)cc3)ccc2O[C@@H]1CN(C)Cc1ccc(C(=O)Nc2ccccc2N)cc1	107.6*	-0.7	.
C[C@@H]1CCCCO[C@@H](CN(C)Cc2ccc(Cl)c(Cl)c2)[C@@H](C)CN([C@H](C)CO)C(=O)c2cc(NC(=O)c3ccccc3)ccc2O1	121.7*	-6.3	3.5
COC(=O)c1cc(C)nc(Sc2ccccc2NC(=O)Nc2ccc(Cl)cc2)n1	108.7*	1.8	-0.3
CCNC(=O)c1c(NC(=O)COc2ccc(Cl)cc2Cl)sc2c1CCCC2	45.0	-0.6	4.0
CCCCCCCCC#CC#C/C=C/CCCC(=O)O	.	.	-4.7
SMILES	NOMO-1 viab	PD-1 reversal	STK33 kin inh
C[C@@H]1CN([C@@H](C)CO)C(=O)c2cc(NC(=O)Cc3ccccc3)ccc2O[C@@H]1CN(C)Cc1ccc(-c2ccccc2)cc1	35.4	-3.6	1.3
CC(C)NC(=O)N(C)C[C@H]1Oc2c(NC(=O)Nc3ccc(C(F)(F)F)cc3)cccc2C(=O)N([C@@H](C)CO)C[C@H]1C	120.7*	-4.3	.
CC1CCC2(C(=O)OC3OC(CO)C(O)C(O)C3O)CCC3(C(=O)O)C(=CCC4C5(C)CCC(O)C(C)(C)C5CCC43C)C2C1C (stereo not given)	9.5	0.7	1.9
CC1=CC(=O)OC(c2ccccc2)C1 (stereo not given)	2.2	1.1	-0.8
CC(=O)NCCOc1ccc(C2CCCCC2)cc1	15.5	-0.3	-1.4
CC(C)NC(=O)Nc1cccc2c1O[C@H](CN(C)Cc1ccc(C(=O)Nc3ccccc3N)cc1)[C@H](C)CN([C@@H](C)CO)C2=O	139.4*	-2.6	.
Cc1cc(OCC(=O)Nc2cccc(C(=O)O)c2)cc(C)c1Cl	-11.6	1.2	-3.2
O=S(=O)(Nc1ncccn1)c1ccc(NC(=S)Nc2ccc(Oc3ccccc3)cc2)cc1	21.0	.	-2.4
O=C(COc1ccc(C(=O)Nc2ccccc2Cl)cc1)Nc1cccc(C(F)(F)F)c1	26.8	0.7	0.5
C[C@@H]1CCCCO[C@@H](CN(C)Cc2ccc(Cl)c(Cl)c2)[C@@H](C)CN([C@H](C)CO)C(=O)c2cc(NC(=O)Nc3ccc(C(F)(F)F)cc3)ccc2O1	105.1*	-1.2	0.2
Cc1nc(SC(C(=O)c2ccccc2)c2ccccc2)nc2c1CCCC2 (stereo not given)	39.3	.	-0.8
